Tgondii IFNg = T. gondii growth inhibition with IFN-gamma, primary screen, cell-based; activity change, negative = inhibition, % (no concentration beside the values); hit rate 3.8% among 69,000; AID 1259416, 2018; Toxoplasma gondii growth in IFN-gamma-treated host cells; stronger effect = lower value; in the data active = activity change below about -70%, passing the limit was not always enough;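 note: host cells are HeLa cells infected with Toxoplasma gondii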
* = called active by the depositor; i = inactive; ! = not confirmed by another sample. Many of the other results were omitted from the sample, so hits are more common in it than they were.

SMILES	Tgondii IFNg
Cc1cc(C)nc(NS(=O)(=O)c2ccc(N=C3NC(=O)CS3)cc2)n1	-7
CN1C(=O)CCc2cc(NS(=O)(=O)Cc3cccc(Cl)c3)ccc21	23
CC(C)c1ccc(C(=O)N2CCc3c(ncnc3N(C)C)C2)c(=O)[nH]1	-5
Cc1oc(-c2ccccc2)nc1Cc1noc(-c2ccccc2F)n1	127
Cc1noc(C)c1NC(=O)Nc1ccc2c(c1)C(=O)N([C@@H](C)CO)C[C@H](C)[C@H](CN(C)S(=O)(=O)c1cccs1)OCCCC[C@H](C)O2	312
CCn1cnnc1CCNc1nc(C)nc2c1cnn2C	10
Cc1nc(-c2cccc(F)c2)sc1CCNC(=O)C(=O)Nc1ccc2c(c1)OCCO2	-34
O=C(CC1C2CCCC1CNC2)NCc1ccco1 (centres undefined)	6
CCc1c(Cl)c(O)c(Cl)c(O)c1C(=O)O[C@H]1[C@H](O)[C@H](OC)[C@H](OCC2=C/C=C/C[C@H](O)/C(C)=C\[C@H](CC)[C@H](O[C@@H]3OC(C)(C)[C@@H](OC(=O)C(C)C)[C@H](O)[C@H]3O)/C(C)=C\C(C)=C\C[C@H]([C@@H](C)O)OC2=O)O[C@@H]1C	-58
COCCC(=O)NCc1ccc(-c2ccnc3nc(C(F)(F)F)nn23)cc1	31
CCSc1nsc(NC(=O)CN2CCC(Oc3cccc(F)c3)CC2)n1	12
c1ccc(CCCN2CCC(c3cccc(-n4ccnc4)n3)CC2)cc1	18
Cc1ccc(NC(=O)c2ccc(CN3CCN(C)CC3)cc2)cc1Nc1nccc(-c2cccnc2)n1	-38
Cc1cc(C)c(S(=O)(=O)NCCc2csc(-c3cccc(F)c3)n2)cc1C	112
CN1CCN(C(=O)c2ccc(Cn3cncn3)cc2)C(c2ccccc2)C1 (centres undefined)	0
COc1ccc(F)c(-c2nc(OC)cc(OC)n2)c1	-16
Nc1nc(NCC2CCC(CNS(=O)(=O)c3cccc4ccccc34)CC2)nc2ccccc12 (centres undefined)	-77*!
Cc1cccc(N2C[C@@H]3CN(c4cccnc4)C(=O)[C@@H]3C2)n1	21
Nc1nc(Cl)nc2c1ncn2[C@H]1C[C@H](O)[C@@H](CO)O1	-73*!
CC(C)c1cc(C(=O)NCC2(c3ccc(F)cc3)CCOC2)n(C)n1 (centres undefined)	-5
COc1cccc(CN2CC[C@@H]3OCCN(C(=O)c4ccco4)[C@@H]3C2)n1	2
COc1cc(C(=O)Nc2cc(C)nn2Cc2cccnc2)nc(OC)n1	43
COc1ccc(S(=O)(=O)Nc2cncc(C(=O)Nc3ccc(F)cc3F)c2)cc1OC	35
CN1C(=O)c2cc(NC(=O)NCc3ccccc3)ccc2OC[C@@H]2O[C@H](CC(=O)NCC3CCCCC3)CC[C@@H]21	-87*
Cc1cc(C)n2c(C(=O)N(C)C3Cc4ccccc4C3)nnc2n1	-2
SMILES	Tgondii IFNg
O=C(O)CC1CC2(CCN(C(=O)Cc3cccnc3)CC2)Oc2ccccc21 (centres undefined)	5
O=c1cc(N2CCNCC2)oc2c(-c3ccccc3)cccc12	-85*!
NC(=O)c1cnc2n1CCN(C(=O)c1cn3ccsc3n1)C2	0
CC(C)NC(=O)C1CCC2(CCN(Cc3ccccc3)CC2)CO1 (centres undefined)	-1
Cc1nc(-c2ccc(F)cc2)sc1CCNC(=O)c1ccc(Cl)cc1	-58
CC[C@H]1OC[C@@H]2CN(C(=O)CN(C)C)CC[C@H]21	35
COc1ccc(CN2CCCC3(COCCN(c4ncccn4)C3)C2)cc1 (centres undefined)	-9
Cc1ccc(-c2ccnc(-c3ccc(F)c(CO)c3)n2)c(C)n1	13
COCCN1C(=O)CCc2cc(NS(=O)(=O)c3cccc(OC)c3)ccc21	1
COc1ccc(-c2csc(NC(=O)c3ccccc3C)n2)cc1	-7
Cc1ccc(-c2nc(Cn3nnc(C(=O)NCc4ccc(Br)cc4)c3C)c(C)o2)cc1	-68
Cc1nc2c(c(=O)[nH]1)CCN(C(=O)Cc1nn(C(C)C)c(=O)c3ccccc13)C2	-7
O=C(N[C@H]1CCCNC1)c1cn(C/C=C/c2ccccc2)nn1	-6
CCN(Cc1ccncc1)C(=O)CCNC(=O)c1ccc(F)cc1	75
CO[C@@H]1CN(C)C(=O)c2ccc(NC(=O)c3nc4ccccc4s3)cc2OC[C@@H](C)N(Cc2cccnc2)C[C@@H]1C	-112*
C(=C/c1ccc2ccccc2n1)/c1ccc2c(c1)OCO2	-94*
CC(C)c1ccc(CNC(=O)CSc2cccc3cccnc23)cc1	11
c1ccc(-c2nccc(C3CCCN3)n2)cc1 (centres undefined)	-30
CCCCN(CC)c1nc(C(=O)OCC)nc2ccccc12	-87*
COc1ccc(-c2nc(Nc3ccc(Cl)cc3C)c3ccccc3n2)cc1	-85
COC(=O)c1cc(C)nc2c1c(=O)n(Cc1nc(-c3ccccc3C)oc1C)c(=O)n2-c1ccccc1	-60
CC[C@H](CO)Nc1nc(Nc2cccc(-c3ccccn3)c2)c2ncn(C(C)C)c2n1	-79*
COc1cc(CNC(=O)C2(C)CCN(C(=O)c3ccccc3)CC2)cc(OC)c1	31
Fc1ccc(CSc2nnnn2-c2ccc3c(c2)OCO3)c(Cl)c1	-72*
COc1ccccc1C(=O)Nc1ccc(-c2nc(-c3ccccc3)co2)cc1	-26
SMILES	Tgondii IFNg
CC(C)c1cc(C(=O)NCc2nc(-c3ccccc3)no2)n(C)n1	-100*
Cc1nc(CN2C[C@@H]3CN(CC4CC4)C[C@H]3C2=O)cs1	3
Cc1cccc(C(=O)N2CCc3c([nH]c4ccccc34)C2c2cccnc2)c1 (centres undefined)	-109*
O=C(Nc1ccccc1)[C@@H]1CCS(=O)(=O)[C@H]2CN(Cc3ccccc3F)C[C@@H]12	6
Cc1cc(C(=O)Nc2ccc3c(c2)C(=O)N(C)[C@H]2CC[C@H](CC(=O)NCc4ccc(-c5ccccc5)cc4)O[C@@H]2CO3)no1	-35
CC1=CC(C)(C)N(C(=O)c2ccccc2)c2ccc(OC(=O)c3ccccc3)cc21	-51
CN1CCCN(CC(=O)N(C/C=C/c2ccccc2)C2CC2)CC1	1
CC(=O)N1CCC(C(=O)NCc2ccccc2)(N(C(=O)c2ccc(C)cc2)c2ccc(F)cc2F)CC1	-61
CCOCC1CCC2(CCN(C(=O)CCc3ccccc3C)CC2)N1C (centres undefined)	-3
Cc1cccc(C(=O)N2CCc3c([nH]c4ccccc34)C2c2cccc(C)c2)c1 (centres undefined)	i
CN1CC2(CCCN(C(=O)c3cccc4nccnc34)C2)OC1=O (centres undefined)	1
COc1ccc(C(=O)Nc2ccc(-c3nc(-c4cc(C)ccc4C)co3)cc2)cc1OC	7
COc1ccccc1C(=O)Nc1ccc(-c2nc(Cn3cc(C)cn3)c(C)o2)cc1	15
CCOC(=O)C1CCN(C(=O)C2(NC(=O)Nc3c(C)cccc3C)CCCCC2)CC1	-13
CC(C)CN1C(=O)CCc2cc(NC(=O)C3CCCCC3)ccc21	-37
Cc1ncc(C(=O)N2CCC(c3cc(Cc4ccccc4)[nH]n3)CC2)c(C)n1	6
Cn1ccn2ncc(-c3nc(C4(c5ccc(F)cc5)CCOC4)no3)c12 (centres undefined)	-10

Source: PubChem
